Common to all, as to experiment: DAPPL (digital affinity profiling via proximity ligation, sequencing); 10 mM Tris-HCl pH 7.5, 50 mM NaCl, 1 mM DTT, 4% glycerol, room temperature, 30 min; GST-TFs on glutathione beads, 16-mer random dsDNA library, 0.1% formaldehyde crosslink after washing; high values mean tight binding
Details in all cases: protein: recombinant; tags: N-terminal GST; dsDNA, one strand shown

One assay has as its target T1, FLI1 (Homo sapiens, UniProt Q01543 1-452).
T1 sequence: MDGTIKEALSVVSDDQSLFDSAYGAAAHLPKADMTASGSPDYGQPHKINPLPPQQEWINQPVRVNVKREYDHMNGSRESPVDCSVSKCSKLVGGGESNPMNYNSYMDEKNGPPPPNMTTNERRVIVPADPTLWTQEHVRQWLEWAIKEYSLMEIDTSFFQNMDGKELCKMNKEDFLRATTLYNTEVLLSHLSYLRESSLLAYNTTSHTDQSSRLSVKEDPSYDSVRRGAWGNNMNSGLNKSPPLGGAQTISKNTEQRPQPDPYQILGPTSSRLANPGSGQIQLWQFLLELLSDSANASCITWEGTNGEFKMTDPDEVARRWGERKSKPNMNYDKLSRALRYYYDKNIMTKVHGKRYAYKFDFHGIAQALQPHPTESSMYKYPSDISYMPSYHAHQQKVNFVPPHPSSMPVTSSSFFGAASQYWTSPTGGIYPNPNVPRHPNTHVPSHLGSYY
The procedure, abridged: (§1)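 Pools of DNA-barcoded human transcription factors, expressed in yeast as GST fusions on glutathione beads and combined with a tag-only sample, were incubated with 200 nmole of a 16-mer random double-stranded DNA library. Incubation took 30 min at room temperature in Tris/NaCl/DTT/glycerol buffer and was followed by washing, 0.1% formaldehyde crosslinking, proximity ligation (BsaI/T4 ligase, 1 h, 37 °C), PCR amplification and sequencing on an Illumina NextSeq500. Binding signal is the ratio of a hexamer's read frequency for a factor to its frequency for the tag-only sample.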

The target in the next assay is T2, ELK1 (Homo sapiens, UniProt P19419 1-428).
T2 sequence: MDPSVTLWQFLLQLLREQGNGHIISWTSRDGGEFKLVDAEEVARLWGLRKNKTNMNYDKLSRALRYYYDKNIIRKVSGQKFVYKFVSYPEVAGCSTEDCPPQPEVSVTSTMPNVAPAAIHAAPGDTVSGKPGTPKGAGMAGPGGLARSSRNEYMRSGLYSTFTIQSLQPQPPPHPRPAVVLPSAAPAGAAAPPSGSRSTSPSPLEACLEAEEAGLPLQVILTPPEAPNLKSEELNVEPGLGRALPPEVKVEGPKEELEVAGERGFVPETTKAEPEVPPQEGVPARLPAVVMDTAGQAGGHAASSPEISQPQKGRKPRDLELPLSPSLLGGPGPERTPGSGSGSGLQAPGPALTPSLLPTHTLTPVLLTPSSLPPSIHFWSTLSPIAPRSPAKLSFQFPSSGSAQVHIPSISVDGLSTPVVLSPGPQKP
The procedure, abridged:
as §1

In a further assay the target is T3, GABPA (Homo sapiens, UniProt Q06546 1-454).
T3 sequence: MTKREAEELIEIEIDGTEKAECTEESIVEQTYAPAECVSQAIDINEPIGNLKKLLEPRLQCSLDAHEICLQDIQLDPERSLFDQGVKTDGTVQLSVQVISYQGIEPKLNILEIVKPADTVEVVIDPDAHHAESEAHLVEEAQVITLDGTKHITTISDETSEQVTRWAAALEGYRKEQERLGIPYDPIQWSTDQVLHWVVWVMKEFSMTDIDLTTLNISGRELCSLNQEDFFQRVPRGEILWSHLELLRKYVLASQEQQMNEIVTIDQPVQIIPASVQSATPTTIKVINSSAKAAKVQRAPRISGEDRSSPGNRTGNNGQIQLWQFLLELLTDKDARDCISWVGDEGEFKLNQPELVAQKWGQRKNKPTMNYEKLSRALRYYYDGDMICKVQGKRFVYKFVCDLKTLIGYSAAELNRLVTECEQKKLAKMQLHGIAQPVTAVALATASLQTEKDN
The procedure, abridged:
as §1

Another assay concerns the target T4, ERG (Homo sapiens, UniProt P11308 1-479).
T4 sequence: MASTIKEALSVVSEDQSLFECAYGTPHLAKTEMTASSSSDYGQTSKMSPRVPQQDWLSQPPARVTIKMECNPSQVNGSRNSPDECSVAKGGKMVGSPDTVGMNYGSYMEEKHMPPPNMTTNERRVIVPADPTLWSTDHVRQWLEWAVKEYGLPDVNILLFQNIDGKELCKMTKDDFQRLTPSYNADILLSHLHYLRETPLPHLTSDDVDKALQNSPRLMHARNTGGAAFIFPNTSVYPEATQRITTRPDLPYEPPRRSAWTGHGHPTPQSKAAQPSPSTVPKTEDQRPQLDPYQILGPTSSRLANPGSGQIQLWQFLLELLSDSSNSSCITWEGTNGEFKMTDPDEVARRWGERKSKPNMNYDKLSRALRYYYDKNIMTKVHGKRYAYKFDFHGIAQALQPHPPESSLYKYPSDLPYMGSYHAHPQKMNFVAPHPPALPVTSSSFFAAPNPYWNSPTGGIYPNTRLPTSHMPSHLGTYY
The method, boiled down: as §1

The target of a further assay is ELF1 (Homo sapiens, UniProt P32519 1-619). The method, boiled down: as §1
For another assay, the target named is T5, EHF (Homo sapiens, UniProt Q9NZC4 1-300).
T5 sequence: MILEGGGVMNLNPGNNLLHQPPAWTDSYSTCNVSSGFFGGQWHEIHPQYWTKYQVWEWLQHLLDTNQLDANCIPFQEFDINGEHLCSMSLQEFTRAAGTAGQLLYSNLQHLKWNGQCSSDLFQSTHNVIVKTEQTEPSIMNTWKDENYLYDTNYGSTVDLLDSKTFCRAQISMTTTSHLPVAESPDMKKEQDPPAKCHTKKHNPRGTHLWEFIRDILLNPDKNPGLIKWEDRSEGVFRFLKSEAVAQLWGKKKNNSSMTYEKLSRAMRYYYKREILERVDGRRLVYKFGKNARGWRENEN
The procedure, abridged: as §1

The target in the next assay is SPI1 (Homo sapiens, UniProt P17947 1-270). The procedure, abridged: as §1
The target in another assay is SPIB (Homo sapiens, UniProt Q01892 1-262). The procedure, abridged:
as §1

Another assay deals with T6, ELK3 (Homo sapiens, UniProt P41970 1-407).
T6 sequence: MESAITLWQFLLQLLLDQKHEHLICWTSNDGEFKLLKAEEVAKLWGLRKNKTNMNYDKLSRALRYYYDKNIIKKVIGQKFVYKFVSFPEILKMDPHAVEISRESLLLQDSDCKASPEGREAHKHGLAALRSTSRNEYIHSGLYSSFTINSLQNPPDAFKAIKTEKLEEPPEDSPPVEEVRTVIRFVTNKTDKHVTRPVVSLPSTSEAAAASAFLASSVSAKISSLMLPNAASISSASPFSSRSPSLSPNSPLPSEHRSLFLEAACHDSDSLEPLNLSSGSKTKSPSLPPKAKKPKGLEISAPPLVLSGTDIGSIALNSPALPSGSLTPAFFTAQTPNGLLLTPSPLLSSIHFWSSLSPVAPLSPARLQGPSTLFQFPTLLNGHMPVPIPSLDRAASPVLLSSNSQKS
The method, boiled down:
as §1

Sequence of SPIB (Q01892 whole entry): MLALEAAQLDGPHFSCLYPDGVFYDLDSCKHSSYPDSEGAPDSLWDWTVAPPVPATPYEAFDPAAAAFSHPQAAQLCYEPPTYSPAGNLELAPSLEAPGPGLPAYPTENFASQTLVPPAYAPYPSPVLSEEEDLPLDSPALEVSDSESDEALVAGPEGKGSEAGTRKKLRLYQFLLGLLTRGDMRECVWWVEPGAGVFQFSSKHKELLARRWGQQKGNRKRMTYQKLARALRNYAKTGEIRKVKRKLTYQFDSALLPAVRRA
Sequence of ELF1 (P32519 whole entry): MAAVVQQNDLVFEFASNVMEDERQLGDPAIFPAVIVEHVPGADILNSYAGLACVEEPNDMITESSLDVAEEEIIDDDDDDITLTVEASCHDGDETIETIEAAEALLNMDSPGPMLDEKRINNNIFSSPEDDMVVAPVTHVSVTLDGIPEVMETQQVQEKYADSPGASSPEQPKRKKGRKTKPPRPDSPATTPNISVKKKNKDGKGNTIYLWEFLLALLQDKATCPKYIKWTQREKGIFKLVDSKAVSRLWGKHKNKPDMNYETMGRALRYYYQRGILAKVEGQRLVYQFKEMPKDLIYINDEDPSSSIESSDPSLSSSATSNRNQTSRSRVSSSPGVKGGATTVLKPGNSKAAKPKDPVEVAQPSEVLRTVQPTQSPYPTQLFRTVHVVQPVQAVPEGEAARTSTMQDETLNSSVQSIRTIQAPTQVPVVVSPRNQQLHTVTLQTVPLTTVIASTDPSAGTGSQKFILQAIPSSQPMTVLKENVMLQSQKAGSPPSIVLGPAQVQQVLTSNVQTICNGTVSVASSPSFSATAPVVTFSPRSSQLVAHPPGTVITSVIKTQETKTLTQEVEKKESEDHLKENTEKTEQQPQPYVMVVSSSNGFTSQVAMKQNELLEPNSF

ACCAAT: the binding signal in the assay with FLI1 is 1.35 fold enrichment (6-mer frequency, TF over GST control); with ELK1, 1.34 fold enrichment (6-mer frequency, TF over GST control); in the assay with GABPA it was 1.4 fold enrichment (6-mer frequency, TF over GST control); in the assay with ERG it was 1.29 fold enrichment (6-mer frequency, TF over GST control); in the assay with ELF1 it was 1.34 fold enrichment (6-mer frequency, TF over GST control); with EHF, 1.28 fold enrichment (6-mer frequency, TF over GST control). Further, the binding signal in the assay with SPI1 was 1.3 fold enrichment (6-mer frequency, TF over GST control); with SPIB it was 1.35 fold enrichment (6-mer frequency, TF over GST control); in the assay with ELK3, 1.34 fold enrichment (6-mer frequency, TF over GST control).
On to CTCTAG, for which the binding signal was 1.25 fold enrichment (6-mer frequency, TF over GST control) in the assay with FLI1; 1.26 fold enrichment (6-mer frequency, TF over GST control) in the assay with ELK1; 1.32 fold enrichment (6-mer frequency, TF over GST control) in the assay with GABPA; 1.25 fold enrichment (6-mer frequency, TF over GST control) with ERG; 1.38 fold enrichment (6-mer frequency, TF over GST control) in the assay with ELF1; 1.36 fold enrichment (6-mer frequency, TF over GST control) with EHF. In addition, the binding signal in the assay with SPI1 is 1.09 fold enrichment (6-mer frequency, TF over GST control); in the assay with SPIB, 1.22 fold enrichment (6-mer frequency, TF over GST control); with ELK3, 1.26 fold enrichment (6-mer frequency, TF over GST control).
Regarding GATCTC, the binding signal with FLI1 is 1.43 fold enrichment (6-mer frequency, TF over GST control); in the assay with ELK1, 1.19 fold enrichment (6-mer frequency, TF over GST control); in the assay with GABPA it was 1.16 fold enrichment (6-mer frequency, TF over GST control); with ERG, 1.2 fold enrichment (6-mer frequency, TF over GST control); in the assay with ELF1 it was 1.27 fold enrichment (6-mer frequency, TF over GST control); with EHF, 1.42 fold enrichment (6-mer frequency, TF over GST control). Also, the binding signal with SPI1 was 1.28 fold enrichment (6-mer frequency, TF over GST control); with SPIB, 1.25 fold enrichment (6-mer frequency, TF over GST control); in the assay with ELK3 it was 1.23 fold enrichment (6-mer frequency, TF over GST control).
As for ATCCGG, the binding signal with FLI1 is 2.65 fold enrichment (6-mer frequency, TF over GST control); with ELK1, 2.59 fold enrichment (6-mer frequency, TF over GST control); in the assay with GABPA it was 2.37 fold enrichment (6-mer frequency, TF over GST control); with ERG, 3.22 fold enrichment (6-mer frequency, TF over GST control); in the assay with ELF1 it was 2.29 fold enrichment (6-mer frequency, TF over GST control); with EHF, 2.65 fold enrichment (6-mer frequency, TF over GST control). The binding signal with SPI1 is 2.37 fold enrichment (6-mer frequency, TF over GST control); with SPIB, 2.77 fold enrichment (6-mer frequency, TF over GST control); with ELK3 it was 2.66 fold enrichment (6-mer frequency, TF over GST control).
With GTCTTT, the binding signal was 1.28 fold enrichment (6-mer frequency, TF over GST control) with FLI1; 1.21 fold enrichment (6-mer frequency, TF over GST control) with ELK1; 1.35 fold enrichment (6-mer frequency, TF over GST control) in the assay with GABPA; 1.15 fold enrichment (6-mer frequency, TF over GST control) with ERG; 1.26 fold enrichment (6-mer frequency, TF over GST control) with ELF1; 1.2 fold enrichment (6-mer frequency, TF over GST control) in the assay with EHF. The binding signal with SPI1 is 1.38 fold enrichment (6-mer frequency, TF over GST control); with SPIB it was 1.23 fold enrichment (6-mer frequency, TF over GST control); with ELK3, 1.34 fold enrichment (6-mer frequency, TF over GST control).
TTTTAA: the binding signal with FLI1 was 1.26 fold enrichment (6-mer frequency, TF over GST control); in the assay with ELK1, 1.28 fold enrichment (6-mer frequency, TF over GST control); with GABPA, 1.25 fold enrichment (6-mer frequency, TF over GST control); with ERG, 1.2 fold enrichment (6-mer frequency, TF over GST control); in the assay with ELF1, 1.29 fold enrichment (6-mer frequency, TF over GST control); with EHF it was 1.22 fold enrichment (6-mer frequency, TF over GST control). In addition, the binding signal was 1.32 fold enrichment (6-mer frequency, TF over GST control) with SPI1; 1.26 fold enrichment (6-mer frequency, TF over GST control) in the assay with SPIB; 1.3 fold enrichment (6-mer frequency, TF over GST control) in the assay with ELK3.
For CCGGAT, the binding signal in the assay with FLI1 is 3.23 fold enrichment (6-mer frequency, TF over GST control); with ELK1, 3.45 fold enrichment (6-mer frequency, TF over GST control); with GABPA, 2.97 fold enrichment (6-mer frequency, TF over GST control); with ERG it was 4.05 fold enrichment (6-mer frequency, TF over GST control); in the assay with ELF1, 2.97 fold enrichment (6-mer frequency, TF over GST control); with EHF it was 3.16 fold enrichment (6-mer frequency, TF over GST control). Also, the binding signal with SPI1 is 2.86 fold enrichment (6-mer frequency, TF over GST control); with SPIB it was 3.26 fold enrichment (6-mer frequency, TF over GST control); in the assay with ELK3 it was 3.33 fold enrichment (6-mer frequency, TF over GST control).
